MBD2 DNA inh = inhibitors of MBD2 binding to methylated DNA, primary screen, biochemical, TR-FRET, DNA-binding domain, human; inhibition, % at 4.4 µM; actives 0.31% (n = 370,000); Methyl-CpG-binding domain protein 2 (Homo sapiens), Q9UBB5; MBD2 binding to methylated oligonucleotide; AID 686964, 2013; in the data active means inhibition above about 13%
Target sequence (Q9UBB5 whole entry, looked up, the tested form may be a part): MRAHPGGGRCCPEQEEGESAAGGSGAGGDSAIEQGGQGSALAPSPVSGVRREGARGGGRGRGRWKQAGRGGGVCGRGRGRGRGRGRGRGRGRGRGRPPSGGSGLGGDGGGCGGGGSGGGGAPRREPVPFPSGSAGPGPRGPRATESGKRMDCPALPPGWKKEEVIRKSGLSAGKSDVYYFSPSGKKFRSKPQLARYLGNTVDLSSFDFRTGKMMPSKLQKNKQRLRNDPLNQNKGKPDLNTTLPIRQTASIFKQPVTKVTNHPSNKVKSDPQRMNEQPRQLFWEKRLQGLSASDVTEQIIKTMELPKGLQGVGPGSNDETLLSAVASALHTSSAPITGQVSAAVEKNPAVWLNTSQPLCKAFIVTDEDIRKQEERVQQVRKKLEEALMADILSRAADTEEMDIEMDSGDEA
Rin1 Abl inh = inhibitors of Rin1-Abl protein binding, primary screen, biochemical, TR-FRET | Tyrosine-protein kinase ABL1 (Homo sapiens) + Ras and Rab interactor 1 (Homo sapiens), … | inhibition, % at 7.35 µM | actives 0.4% (n = 360,000); in the data active means inhibition above about 5%, passing the limit was not always enough
LEDGF integ inh = blockers of LEDGF/p75-dependent integrase strand transfer – biochemical, TR-FRET, high throughput, primary screen; inhibition, % at 3.7 µM; actives 0.64% (n = 370,000); TR-FRET IN-LEDGF/p75 DNA integration, Eu/Cy5; HIV-1 integrase (with human LEDGF/p75);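 active means inhibition above the screen-wide mean plus 3 SD, cut at about 13% in these data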;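 further: signal is the Cy5 over europium emission ratio at 671 and 618 nm; 0% = plate median of compound wells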
UHRF1 MBD2 ctr = UHRF1 methylated DNA binding inhibitors, primary screen, counter-screen for MBD2 inhibitor project, biochemical, TR-FRET, human UHRF1, single concentration. UHRF1 binding to methylated oligo. inhibition, % at 4.4 µM. actives 0.75% (n = 370,000). AID 687016, 2013; in the data active means inhibition above about 21%;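 further: UHRF1 SRA domain binding a hemimethylated CpG hairpin DNA probe; 0% = median of test compound wells and 100% = reference inhibitor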
TCR CD3 inh = inhibitors of human TCR-CD3 interaction, primary screen, biochemical, fluorescence, TAMRA-labeled TCR probe; T-cell receptor (TCR); inhibition, % at 9.4 µM; actives 0.37% (n = 360,000); in the data active means inhibition above about 19%;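 further: recombinant mutant TCR 2C K166C tagged with TAMRA read by polarization; 0% = receptor in buffer alone and 100% = receptor with positive control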
* = called active by the depositor. This is a sample that favours compounds with a hit; in the whole collection about 2% have one here.

For CN(CCc1ccccc1)C(=O)c1cccc(NC(=O)Cc2cccc(NC(=O)C3CCN(C(=O)C4CC4)CC3)c2)c1 the results were MBD2 DNA inh 0.2, Rin1 Abl inh 0.3, LEDGF integ inh 0.3, UHRF1 MBD2 ctr 96.2* and TCR CD3 inh 3.4.
`CCCN(C)C[C@H]1OCc2cnnn2CCCC(=O)N([C@H](C)CO)C[C@@H]1C` gave MBD2 DNA inh 12.8, Rin1 Abl inh 1.1, LEDGF integ inh 3.0, UHRF1 MBD2 ctr 23.2* and TCR CD3 inh -6.6.
`Oc1ccc(N=Cc2ccc(-c3cccs3)s2)cc1` gave MBD2 DNA inh -5.0, Rin1 Abl inh -3.0, LEDGF integ inh 46.6*, UHRF1 MBD2 ctr 10.6 and TCR CD3 inh 42.9*.
O=C(NC1CCCC1)C(c1ccncc1)N(C(=O)c1csnn1)c1ccccc1 (stereo not drawn) was read as MBD2 DNA inh 7.0, Rin1 Abl inh 2.3, LEDGF integ inh 4.5, UHRF1 MBD2 ctr 3.5 and TCR CD3 inh -7.6.
Screening C/C(CC(=O)Nc1cc(C)ccn1)=N\NC(=O)c1cccc(C)c1O returned MBD2 DNA inh -1.1, Rin1 Abl inh 2.1, LEDGF integ inh -0.6, UHRF1 MBD2 ctr -5.7 and TCR CD3 inh 35.4*.
For CCOC(=O)c1sc(Nc2ccccc2Cl)nc1C the results were MBD2 DNA inh 5.4, Rin1 Abl inh -1.9, LEDGF integ inh 6.3, UHRF1 MBD2 ctr 26.6* and TCR CD3 inh -11.6.
O=C(N/N=C/c1ccco1)c1cccc(N2Cc3ccccc3C2)c1 was read as MBD2 DNA inh 6.0, Rin1 Abl inh -0.2, LEDGF integ inh 6.8, UHRF1 MBD2 ctr -3.5 and TCR CD3 inh 24.5*.
CCCCc1c(-c2ccccc2OC)ncn1Cc1cccc(F)c1F was read as MBD2 DNA inh -3.4, LEDGF integ inh -2.0, UHRF1 MBD2 ctr -1.5 and TCR CD3 inh 0.3.
`Cc1cccc(N=Cc2cc3c(cc2[N+](=O)[O-])OCO3)c1` gave MBD2 DNA inh -5.7, Rin1 Abl inh 7.6, LEDGF integ inh 14.3*, UHRF1 MBD2 ctr -5.2 and TCR CD3 inh 2.0.
`O=C(NNC(=O)c1cccc2ccccc12)c1ccc(Cl)cc1` gave MBD2 DNA inh 3.0, Rin1 Abl inh 1.6, LEDGF integ inh -1.2, UHRF1 MBD2 ctr 3.8 and TCR CD3 inh 3.4.
Screening C#CCOCCOCCOCCNc1nc(N2CCN(C(=O)[C@H](CCC(=O)O)n3cc([C@@H](N)CCCCN)nn3)CC2)nc(N2CCN(C(=O)[C@H](CCCCN)n3cc([C@@H](N)CC(N)=O)nn3)CC2)n1 returned MBD2 DNA inh -2.1, Rin1 Abl inh -1.8, LEDGF integ inh 0.9, UHRF1 MBD2 ctr 47.6* and TCR CD3 inh 0.3.
Cc1cc(NC(=O)CSc2nc3[nH]c(=O)cc(O)c3s2)ccc1Br was read as MBD2 DNA inh -1.9, Rin1 Abl inh -0.4, LEDGF integ inh 3.4, UHRF1 MBD2 ctr -1.8 and TCR CD3 inh -4.2.
For COc1ccc(-c2noc(CNC(=O)Nc3ccc(F)cc3)n2)cc1 the results were MBD2 DNA inh 3.5, Rin1 Abl inh 1.5, LEDGF integ inh -3.1, UHRF1 MBD2 ctr 65.2* and TCR CD3 inh -1.0.
Screening COc1ccc(/C=C/C(=O)O)cc1Cl returned MBD2 DNA inh 0.5, Rin1 Abl inh -1.6, LEDGF integ inh -3.7, UHRF1 MBD2 ctr 43.4* and TCR CD3 inh -5.8.
For Cc1cc(=O)oc2n[nH]c(-c3ccccc3)c12 the results were MBD2 DNA inh -5.5, Rin1 Abl inh 1.0, LEDGF integ inh 1.3, UHRF1 MBD2 ctr -4.2 and TCR CD3 inh 8.1.
Screening CC(/C=C1\SC(=S)N(CCC(=O)Nc2ccc(O)cc2)C1=O)=C\c1ccccc1 returned MBD2 DNA inh 5.8, Rin1 Abl inh -2.5, LEDGF integ inh 0.1, UHRF1 MBD2 ctr 0.3 and TCR CD3 inh 1.9.
Screening CCN(CC)CCCn1c(=S)[nH]c2ncccc2c1=O returned MBD2 DNA inh 11.4, Rin1 Abl inh -2.8, LEDGF integ inh 1.8, UHRF1 MBD2 ctr 21.1* and TCR CD3 inh 3.8.
Screening CC1(C)Cc2c(c(N3CCCC3)nc3sc4c(N5CCN(CCO)CC5)ncnc4c23)CO1 returned MBD2 DNA inh 4.6, Rin1 Abl inh 7.5, LEDGF integ inh -1.4, UHRF1 MBD2 ctr 0.6 and TCR CD3 inh 5.9.
Screening O=C(COC(=O)/C=C/c1ccc(Br)o1)Nc1ccc2[nH]c(=O)[nH]c2c1 returned MBD2 DNA inh -3.3, Rin1 Abl inh 4.4, LEDGF integ inh 2.5, UHRF1 MBD2 ctr -0.2 and TCR CD3 inh 10.6.
`Cc1nc(SCc2nc3ccc([N+](=O)[O-])cc3[nH]2)c2oc3ccccc3c2n1` gave MBD2 DNA inh 11.2, Rin1 Abl inh 0.2, LEDGF integ inh -2.6, UHRF1 MBD2 ctr -2.4 and TCR CD3 inh 10.4.
`COc1ccccc1Cn1c(SCC(N)=O)nc2c(oc3ccccc32)c1=O` gave MBD2 DNA inh 0.9, Rin1 Abl inh -1.6, LEDGF integ inh -0.8, UHRF1 MBD2 ctr 61.4* and TCR CD3 inh -4.8.
`O=C(c1ccco1)N(Cc1cccc(F)c1)C1CCS(=O)(=O)C1` (stereo not drawn) gave MBD2 DNA inh 6.5, Rin1 Abl inh -0.6, LEDGF integ inh -4.0, UHRF1 MBD2 ctr 21.2* and TCR CD3 inh 9.1.
For CC(C)C[C@@H](CN1CCC[C@H]1CN1C(=O)C(=O)NC[C@@H]1Cc1ccc(O)cc1)N1C[C@H](Cc2ccccc2)N(CCc2ccccc2)C(=O)C1=O the results were MBD2 DNA inh 1.1, LEDGF integ inh -0.4, UHRF1 MBD2 ctr 3.8 and TCR CD3 inh 2.5.
Screening O=C(Cc1ccc(NC(=O)C2CCCN(C(=O)C3CC3)C2)cc1)Nc1ccc(C(=O)N2CCOCC2)cc1 (stereo not drawn) returned MBD2 DNA inh 1.0, Rin1 Abl inh -2.5, LEDGF integ inh 0.0, UHRF1 MBD2 ctr -4.0 and TCR CD3 inh 5.6.
`CCn1c(SCC(=O)N2CCCc3ccccc32)nnc1-c1cccs1` gave MBD2 DNA inh 8.2, Rin1 Abl inh 3.4, LEDGF integ inh 2.8, UHRF1 MBD2 ctr 20.9* and TCR CD3 inh -2.3.
CCOc1ccc(NC(=O)C2CCCN(S(=O)(=O)c3c(C)noc3C)C2)cc1 (stereo not drawn) was read as MBD2 DNA inh -3.9, Rin1 Abl inh 2.7, LEDGF integ inh -1.4, UHRF1 MBD2 ctr 1.4 and TCR CD3 inh 8.4.
`COC(=O)C(C(C)=O)C1=C/C(=N\S(=O)(=O)c2ccc(C)cc2)c2ccccc2C1=O` (stereo not drawn) gave Rin1 Abl inh -0.5.
`COc1cc(NC(=O)COC(=O)CC(NC(C)=O)c2ccccc2)cc(OC)c1` (stereo not drawn) gave MBD2 DNA inh 2.4, Rin1 Abl inh 3.7, LEDGF integ inh 2.5, UHRF1 MBD2 ctr 0.2 and TCR CD3 inh -5.1.
`CC(=O)C1=C(O)C(=O)N(c2ccc(C(=O)O)cc2)C1c1ccccc1` (stereo not drawn) gave MBD2 DNA inh -4.0, Rin1 Abl inh 0.3, LEDGF integ inh -1.6, UHRF1 MBD2 ctr 0.3 and TCR CD3 inh 4.9.
For c1ccc(-n2nnc3ccccc32)cc1 the results were MBD2 DNA inh 2.1, Rin1 Abl inh 2.1, LEDGF integ inh 1.7, UHRF1 MBD2 ctr -1.4 and TCR CD3 inh 7.3.
